From PubChem BioAssay (NCI)
Several values for one entry are separate records, joined by “and”; a condition that tells them apart may be missing. Identical values can stand only once. About 79,000 compounds went through this panel and 15% of them were active in at least one assay; those are over-represented in the sample as a whole. Where a structure was tested more than once in an assay, its records may differ in their call. Activity calls are given as the source filed them. Rule as the data show it: active = growth inhibition above about 70%; inactive = the rest.

How the values were obtained:
[1] = NCI Yeast Anticancer Drug Screen. Data for the rad50 strain (AID 155);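 also: 0% = growth of vehicle-only cultures of the same strain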; details: S. cerevisiae rad50 strain growth inhibition, stronger effect = higher value
How it was run: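 Cells are treated with compound, grown, and their growth is then scored against vehicle-only cultures of the same repair-deficient yeast strain.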

[2] = NCI Yeast Anticancer Drug Screen. Data for the mec2-1 strain (AID 157); details: S. cerevisiae mec2-1 strain, stronger effect = higher value
How it was run: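 Cells of the genetically defined mec2-1 yeast strain are incubated with test compound. Inhibition of growth is calculated against vehicle-treated controls.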

[3] = NCI Yeast Anticancer Drug Screen. Data for the sgs1 mgt1 strain (AID 161);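 also: 0% = growth of cultures given vehicle only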; details: S. cerevisiae sgs1 mgt1 strain, stronger effect = higher value
How it was run: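 Read-out: growth inhibition vs vehicle controls. Cells: mutant yeast strain deficient in DNA damage repair.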

[4] = NCI Yeast Anticancer Drug Screen. Data for the cln2 rad14 strain (AID 165);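 also: 0% = growth equal to vehicle treated cultures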; details: S. cerevisiae cln2 rad14 strain, stronger effect = higher value
How it was run: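 The screen exposed genetically defined yeast (cln2 rad14) to test compounds and scored growth inhibition relative to vehicle-treated controls.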

[5] = NCI Yeast Anticancer Drug Screen. Data for the bub3 strain (AID 167); details: S. cerevisiae bub3 mutant strain, stronger effect = higher value
How it was run: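 Part of a panel of yeast mutants defective in DNA damage repair or cell cycle regulation. Each strain is grown with compound, and inhibition is calculated relative to solvent-treated cultures.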

[6] = NCI Yeast Anticancer Drug Screen. Data for the mlh1 rad18 strain (AID 175); details: S. cerevisiae mlh1 rad18 strain growth inhibition, stronger effect = higher value
How it was run: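 Compound-treated yeast growth, normalised to vehicle controls. Strain bears defined DNA repair mutations.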

[7] = at 5.0 µM (retest, dose inferred, filed as 0.5)
[8] = at 50.0 µM (retest, dose inferred, filed as 5.0)

Measured: growth inhibition

O=C(C(=Cc1ccccc1)C(=O)c1ccccc1)c1ccccc1
inactive: [1]; [7] 42% | [2]; [7] 54% | [3]; [7] 50% | [4]; [7] 50% | [6]; [7] 69%
active: [1]; [8] 92% | [2]; [8] 95% | [3]; [8] 95% | [4]; [8] 89% | [5]; [7] 84% | [5]; [8] 96% | [6]; [8] 94%
88% (active) and 51.6% (inactive): [5]; at 50.0 µM
90.5% (active) and 7.7% (inactive): [2]; at 50.0 µM
83.8% (active) and -79.9% (inactive): [4]; at 50.0 µM
87.8% (active) and 20.8% (inactive): [6]; at 50.0 µM
86.5% (active) and 21.2% (inactive): [1]; at 50.0 µM
89.5% (active) and 18.9% (inactive): [3]; at 50.0 µM

CN(C)C(=S)SC(=S)N(C)C
active: [1]; [7] 97% and 96% | [1]; [8] 99% and 98% | [1]; at 50.0 µM 97.3% and 99% | [2]; [7] 98% and 94% | [2]; [8] 99% | [2]; at 50.0 µM 98.8% and 98.5% | [3]; [7] 97% and 94% | [3]; [8] 99% | [3]; at 50.0 µM 99.2% | [4]; [8] 97% | [4]; at 50.0 µM 87% and 97.2% | [5]; [7] 99% and 88% | [5]; [8] 99% and 98% | [5]; at 50.0 µM 98.5% and 99.2% | [6]; [7] 99% and 96% | [6]; [8] 99% | [6]; at 50.0 µM 98% and 98.8%
97% (active) and 50% (inactive): [4]; [7]

O=Cc1cc([N+](=O)[O-])cc(CCl)c1O
inactive: [1]; [7] -119% | [1]; [8] 26% | [1]; at 50.0 µM 20.7% | [2]; [7] -52% | [2]; [8] -31% | [2]; at 50.0 µM 13.2% | [3]; [7] -59% | [3]; [8] -8% | [3]; at 50.0 µM 15.2% | [4]; [7] -58% | [4]; [8] -17% | [4]; at 50.0 µM 20.1% | [5]; [7] -71% | [5]; [8] -32% | [5]; at 50.0 µM -6.45% | [6]; [7] -123% | [6]; [8] -28% | [6]; at 50.0 µM 27.9%

O=C(NNc1ccnc2cc(Cl)ccc12)/C(=C/c1ccc2c(c1)OCO2)NC(=O)c1ccccc1
inactive: [1]; [7] 12% | [2]; [7] -18% | [2]; [8] 46% | [3]; [7] -4% | [3]; [8] 47% | [4]; [7] 2% | [4]; [8] 64% | [5]; [7] -9% | [5]; at 50.0 µM 58.9% | [6]; [7] -2%
active: [1]; [8] 71% | [1]; at 50.0 µM 90.7% | [2]; at 50.0 µM 77.3% | [3]; at 50.0 µM 86.8% | [4]; at 50.0 µM 79.7% | [5]; [8] 83% | [6]; [8] 71% | [6]; at 50.0 µM 93.1%

CCC1=C(C)/C(=C/c2[nH]c(C)c(CC)c2C)N=C1C
inactive: [1]; [7] -3% and -5% | [1]; [8] 20% and -58% | [1]; at 50.0 µM 61.1% and 33% | [2]; [7] 6% and 0% | [2]; [8] 48% and 53% | [2]; at 50.0 µM 66.5% and -2.85% | [3]; [7] 0% and -2% | [3]; [8] 51% and 32% | [4]; [7] -12% and -15% | [4]; [8] 31% and 6% | [4]; at 50.0 µM 18.6% and -57.5% | [5]; [7] 26% and 5% | [5]; [8] 45% and 33% | [5]; at 50.0 µM 31.2% and 22.6% | [6]; [7] -7% and 4% | [6]; [8] 61% and 48% | [6]; at 50.0 µM 60.5% and 21.7%
active: [3]; at 50.0 µM 76.2% and 78.1%

O=[N+]([O-])Cc1cnc2nncn2n1
active: [1]; [8] 96% | [1]; at 50.0 µM 86.3% | [2]; [8] 97% | [2]; at 50.0 µM 98.4% | [3]; [8] 96% | [3]; at 50.0 µM 99.2% | [5]; [8] 99% | [6]; [8] 97% | [6]; at 50.0 µM 87.5%
inactive: [1]; [7] -6% | [2]; [7] -9% | [3]; [7] 2% | [4]; [7] 2% | [4]; [8] 53% | [4]; at 50.0 µM 24.2% | [5]; [7] -27% | [5]; at 50.0 µM 38.5% | [6]; [7] -12%

Cc1c(-c2ccccc2)ccnc1/C=N/NC(N)=S
inactive: [1]; [7] 29% | [1]; [8] 42% | [1]; at 50.0 µM 48.1% | [2]; [7] 9% | [2]; [8] 53% | [3]; [7] 43% | [3]; [8] 58% | [3]; at 50.0 µM 65.7% | [4]; [7] 39% | [4]; [8] 39% | [4]; at 50.0 µM 54.4% | [5]; [7] 49% | [5]; [8] 45% | [6]; [7] 18% | [6]; [8] 36%
active: [2]; at 50.0 µM 79% | [5]; at 50.0 µM 80.7% | [6]; at 50.0 µM 82%

Nc1ncnc(N)c1N=O
inactive: [1]; [7] -19% | [1]; [8] 1% | [1]; at 50.0 µM 39% and 21.6% | [2]; [7] -13% | [2]; [8] -3% | [2]; at 50.0 µM 32.5% and 4.05% | [3]; [7] 5% | [3]; [8] 3% | [3]; at 50.0 µM 67.5% and 35.1% | [4]; [7] 11% | [4]; [8] 28% | [4]; at 50.0 µM 39.3% and 31.2% | [5]; [7] -2% | [5]; [8] 54% | [5]; at 50.0 µM 62.6% and 53.2% | [6]; [7] -3% | [6]; [8] 15% | [6]; at 50.0 µM 34.5% and 26.6%

O=C1c2ccccc2C(=O)N1CC[P+](c1ccccc1)(c1ccccc1)c1ccccc1
70.5% (active) and 58.6% (inactive): [1]; at 50.0 µM
inactive: [1]; [7] 48% | [2]; [7] 36% | [2]; at 50.0 µM 58.5% and 46.8% | [3]; [7] 20% | [3]; [8] 69% | [3]; at 50.0 µM 63.5% and 62.5% | [4]; [7] -5% | [4]; [8] 47% | [4]; at 50.0 µM 20.8% and 40% | [5]; [7] 30% | [5]; at 50.0 µM 57.9% and 43.3% | [6]; [7] 43% | [6]; at 50.0 µM 63.1% and 54.9%
active: [1]; [8] 79% | [2]; [8] 87% | [5]; [8] 79% | [6]; [8] 85%

O=C(O)c1c2ccccc2nc2[nH]c(=O)[nH]c(=O)c12
inactive: [1]; [7] -1% | [1]; [8] -3% | [1]; at 50.0 µM 3.3% and 23.4% | [2]; [7] -2% | [2]; [8] -2% | [2]; at 50.0 µM -5.05% and 33.4% | [3]; [7] -6% | [3]; [8] -3% | [3]; at 50.0 µM -4.45% and 24.3% | [4]; [7] 0% | [4]; [8] 6% | [4]; at 50.0 µM 62.9% and -0.85% | [5]; [7] -1% | [5]; [8] -5% | [5]; at 50.0 µM 7.1% and 34% | [6]; [7] 0% | [6]; [8] -4% | [6]; at 50.0 µM -1.9% and 15.7%

CC(=O)OC(c1ccccc1)c1ccc(Cl)cc1 (stereo not given)
inactive: [1]; [7] 3% | [1]; [8] 0% | [1]; at 50.0 µM -11% | [2]; [7] 7% | [2]; [8] 6% | [2]; at 50.0 µM 42.2% | [3]; [7] 4% | [3]; [8] 8% | [3]; at 50.0 µM -0.4% | [4]; [7] 4% | [4]; [8] -14% | [4]; at 50.0 µM -1.9% | [5]; [7] 6% | [5]; [8] 8% | [5]; at 50.0 µM -5.65% | [6]; [7] 1% | [6]; [8] -1% | [6]; at 50.0 µM 2.9%

CC(=O)OC1OC(=O)C(C)(C(C)=O)C1C (stereo not given)
active: [1]; [8] 95% | [1]; at 50.0 µM 89.9% | [2]; [8] 96% | [2]; at 50.0 µM 89.6% | [3]; [8] 93% | [3]; at 50.0 µM 89.9% | [4]; [8] 81% | [4]; at 50.0 µM 83.2% | [5]; [8] 93% | [5]; at 50.0 µM 89.2% | [6]; [8] 96% | [6]; at 50.0 µM 89.6%
inactive: [1]; [7] 19% | [2]; [7] 10% | [3]; [7] 25% | [4]; [7] 27% | [5]; [7] 23% | [6]; [7] 22%

O=C1C(CN2CCCCC2)CCCC1CN1CCCCC1 (stereo not given)
inactive: [1]; [7] 0% | [1]; [8] 25% | [1]; at 50.0 µM 13.3% and 4.85% | [2]; [7] 2% | [2]; [8] 44% | [2]; at 50.0 µM -11.6% and 24.8% | [3]; [7] 1% | [3]; [8] 29% | [3]; at 50.0 µM 10.4% and 31.3% | [4]; [7] -4% | [4]; [8] 6% | [4]; at 50.0 µM -46.1% and 41.2% | [5]; [7] -4% | [5]; [8] 20% | [5]; at 50.0 µM -3.9% and 59.3% | [6]; [7] -1% | [6]; [8] 29% | [6]; at 50.0 µM 3.2% and 10.4%

C/C(=N\O)c1cc(Br)cc([N+](=O)[O-])c1O
inactive: [1]; [7] 1% | [1]; [8] 14% | [1]; at 50.0 µM 6.45% | [2]; [7] 7% | [2]; [8] 35% | [2]; at 50.0 µM 4.15% | [3]; [7] 3% | [3]; [8] 27% | [3]; at 50.0 µM 4.95% | [4]; [7] 13% | [4]; [8] 11% | [4]; at 50.0 µM 39% | [5]; [7] 4% | [5]; [8] 10% | [5]; at 50.0 µM 8.3% | [6]; [7] 5% | [6]; [8] 25% | [6]; at 50.0 µM 14.8%

Oc1c(Cl)cc(Cl)cc1Cc1cc(Cl)cc(Cl)c1O
active: [1]; [7] 93% and 80% | [1]; [8] 98% | [1]; at 50.0 µM 98.2% and 99% | [2]; [7] 86% and 85% | [2]; [8] 99% | [2]; at 50.0 µM 98.8% and 99.2% | [3]; [7] 92% and 85% | [3]; [8] 98% | [3]; at 50.0 µM 98.1% and 99.4% | [4]; [7] 97% and 84% | [4]; [8] 99% and 98% | [4]; at 50.0 µM 99% | [5]; [7] 88% and 74% | [5]; [8] 98% | [5]; at 50.0 µM 98.4% and 99.3% | [6]; [7] 94% and 89% | [6]; [8] 98% | [6]; at 50.0 µM 98.5% and 99.2%
